Experimental findings from the supplement of paper PMC11624193, “Coupling cellular drug-target engagement to downstream pharmacology with CeTEAM” (Nature Communications, 2024) are described below.

Counter-ions that a name gives are not always drawn. Unmarked numbers belong to inactive results.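 Rule for the calls: active = log2 fold change beyond 2 SD from the library mean after excluding viability outliers; inactive = within 2 SD.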

The assay deals with PARP1 L713F-nLuc biosensor (HCT116) (UniProt P09874). As to the kind of experiment: PARP1 L713F-nLuc/akaLuc ratio relative to DMSO control (biosensor stabilization) (fold change); higher = more PARP1 biosensor stabilization (target engagement / stabilizer), active = hit call of the paper. To be noted: stock concentration (mM; final µM = stock mM x 1): 10; 24 h.
Chain of PARP1 L713F-nLuc biosensor (HCT116) (P09874 whole entry L713F, looked up): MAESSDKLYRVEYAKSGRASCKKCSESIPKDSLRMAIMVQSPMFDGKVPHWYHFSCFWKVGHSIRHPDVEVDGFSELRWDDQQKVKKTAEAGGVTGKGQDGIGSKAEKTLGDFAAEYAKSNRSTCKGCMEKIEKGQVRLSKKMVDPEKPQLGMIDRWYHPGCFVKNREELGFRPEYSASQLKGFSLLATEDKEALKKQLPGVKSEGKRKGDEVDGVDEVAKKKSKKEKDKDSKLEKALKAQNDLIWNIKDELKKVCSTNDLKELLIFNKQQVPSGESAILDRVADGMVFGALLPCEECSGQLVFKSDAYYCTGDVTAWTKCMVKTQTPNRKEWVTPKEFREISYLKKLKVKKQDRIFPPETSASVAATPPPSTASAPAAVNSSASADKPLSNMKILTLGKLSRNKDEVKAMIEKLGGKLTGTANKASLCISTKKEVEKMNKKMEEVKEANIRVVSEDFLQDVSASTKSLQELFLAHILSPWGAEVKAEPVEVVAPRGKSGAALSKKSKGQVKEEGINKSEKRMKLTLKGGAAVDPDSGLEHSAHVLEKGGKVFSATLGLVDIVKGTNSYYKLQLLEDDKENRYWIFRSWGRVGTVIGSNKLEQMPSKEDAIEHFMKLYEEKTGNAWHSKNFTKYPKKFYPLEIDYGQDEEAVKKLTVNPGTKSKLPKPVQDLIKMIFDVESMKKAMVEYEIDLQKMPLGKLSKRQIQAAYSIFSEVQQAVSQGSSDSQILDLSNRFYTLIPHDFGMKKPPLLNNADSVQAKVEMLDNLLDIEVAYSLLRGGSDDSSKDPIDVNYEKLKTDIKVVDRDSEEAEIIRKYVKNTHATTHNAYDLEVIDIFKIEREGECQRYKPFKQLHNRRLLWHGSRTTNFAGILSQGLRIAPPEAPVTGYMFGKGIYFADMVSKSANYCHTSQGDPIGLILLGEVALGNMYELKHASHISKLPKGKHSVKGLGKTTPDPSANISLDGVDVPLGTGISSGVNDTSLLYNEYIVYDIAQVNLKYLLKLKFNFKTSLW
For `CC[C@@](C)(Nc1ccnc(-c2c[nH]c3ncccc23)n1)C(=O)NCC(F)(F)F` [Decernotinib (VX-509)], the “PARP1 L713F-nLuc/akaLuc ratio” value was 0.506. Consider `CN1CC[C@@H](NC(=O)Nc2ccc(C#N)cc2)C[C@@H]1c1nc2ccccc2[nH]1`, for which the “PARP1 L713F-nLuc/akaLuc ratio” value was 0.89.

Take `N[C@@H]1CCCN(c2c(/C=C3\SC(=O)NC3=O)cccc2-c2ccccc2)C1`: the “PARP1 L713F-nLuc/akaLuc ratio” value was 0.726. Regarding `O=C(NCCCc1ccccc1)c1cccc(-c2cc(O)c3ncccc3c2)c1`, the “PARP1 L713F-nLuc/akaLuc ratio” value is 0.729.

For `O=C(Nc1cccc(Cl)c1)Nc1ncc(CCNc2ncnc3ccsc23)s1` [SNS-314 (mesylate)], the “PARP1 L713F-nLuc/akaLuc ratio” value is 1.11.

As for `COc1cc2ncnc(Nc3ccc(O)cc3)c2cc1OC`, the “PARP1 L713F-nLuc/akaLuc ratio” value is 0.842. Regarding `CCN(CC)CCCC(C)Nc1c2ccc(Cl)cc2nc2ccc(OC)cc12` (stereo not given) [Quinacrine Dihydrochloride Dihydrate], the “PARP1 L713F-nLuc/akaLuc ratio” value is 0.656. For the molecule `CN(Cc1cnc2nc(N)nc(N)c2n1)c1ccc(C(=O)N[C@@H](CCC(=O)O)C(=O)O)cc1` [Methotrexate], the “PARP1 L713F-nLuc/akaLuc ratio” value was 0.755. As to `CN1CCCN(C(=O)c2cccc(-c3ccc(/C=C4/C(=O)Nc5ccc(Cl)cc54)o3)c2)CC1` [CX-6258 (hydrochloride)], the “PARP1 L713F-nLuc/akaLuc ratio” value is 0.53. On to `Cc1cc(C)c(CNC(=O)c2cc(-c3ccc(CN4CCOCC4)cc3)cc3c2cnn3C2CCCC2)c(=O)[nH]1`, for which the “PARP1 L713F-nLuc/akaLuc ratio” value was 1.16.
